Shown are actives, neighbours in structure and some others; about 3.1% of the full set was active somewhere.
PAFAH1B2 inh = blocks human PAF acetylhydrolase 1b catalytic subunit 2. recombinant PAFAH1B2, FP-rhodamine activity probe, fluorescence polarization. P68402. 340,000 tested, 1.2% active. inhibition, % at 3.39 µM;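 active means inhibition above the mean of all tested compounds plus 3 SD, cut at about 24% in these data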;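 further: 0% = enzyme with DMSO and 100% = wells lacking PAFAH1B2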
PAFAH1B3 inh = PAFAH1B3 (human) inhibition; AID 492972; inhibition, % at 3.39 µM; Q15102; recombinant PAFAH1B3, FP-rhodamine probe, fluorescence polarization; 340,000 tested, 0.28% active;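 active means inhibition above the screen-wide average of all tested compounds plus 3 SD, cut at about 25% in these data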;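 further: 0% = enzyme with DMSO only and 100% = wells lacking PAFAH1B3 protein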
pPAFAH inh = pPAFAH (human) enzyme inhibition; Q13093; recombinant pPAFAH, FP-rhodamine probe fluorescence polarization; inhibition, % at 3.39 µM; 330,000 tested, 1.5% active; AID 463082;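 active means inhibition above the mean inhibition across the screen plus 3 SD, cut at about 25% in these data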;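 further: inhibitors block binding of the rhodamine activity-based probe so polarization drops; 0% = enzyme with DMSO and 100% = wells lacking pPAFAH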
eLon inh = inhibitors of E. coli Lon protease | P0A9M0 | 360,000 tested, 0.42% active | purified E. coli Lon protease, fluorescence polarization | AID 602123 | inhibition, % at 7.94 µM; in the data active means inhibition above about 13%, passing the limit was not always enough;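 further: 0% = enzyme with probe and DMSO and 100% = no enzyme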
Target sequence (P0A9M0 whole entry, looked up): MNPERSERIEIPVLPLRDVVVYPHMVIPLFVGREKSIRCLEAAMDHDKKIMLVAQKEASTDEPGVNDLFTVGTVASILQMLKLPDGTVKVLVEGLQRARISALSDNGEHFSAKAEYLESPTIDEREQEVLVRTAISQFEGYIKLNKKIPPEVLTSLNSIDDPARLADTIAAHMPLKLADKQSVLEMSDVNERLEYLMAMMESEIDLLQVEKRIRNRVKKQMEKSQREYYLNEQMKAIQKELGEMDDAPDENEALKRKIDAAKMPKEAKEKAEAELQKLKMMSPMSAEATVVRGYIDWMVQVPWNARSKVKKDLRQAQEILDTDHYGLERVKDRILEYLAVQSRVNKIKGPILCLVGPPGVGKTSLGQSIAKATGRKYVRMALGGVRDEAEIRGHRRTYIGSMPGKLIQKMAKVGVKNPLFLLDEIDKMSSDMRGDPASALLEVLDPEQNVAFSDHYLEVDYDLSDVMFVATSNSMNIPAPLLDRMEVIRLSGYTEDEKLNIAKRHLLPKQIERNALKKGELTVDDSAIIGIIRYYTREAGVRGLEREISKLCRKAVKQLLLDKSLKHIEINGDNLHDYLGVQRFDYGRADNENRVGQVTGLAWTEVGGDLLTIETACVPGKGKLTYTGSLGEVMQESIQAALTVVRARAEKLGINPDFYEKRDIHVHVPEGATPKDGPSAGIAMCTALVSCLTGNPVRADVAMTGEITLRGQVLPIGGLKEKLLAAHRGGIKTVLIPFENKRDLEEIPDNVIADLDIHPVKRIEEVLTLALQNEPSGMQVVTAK
PAFAH2 FP inh = PAFAH2 (human) inhibition. inhibition, % at 3.39 µM. recombinant PAFAH2, FP-rhodamine activity probe, fluorescence polarization. 340,000 tested, 0.99% active. Q99487;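 active means inhibition above the mean over all tested compounds plus 3 SD, cut at about 30% in these data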;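 further: inhibitors block probe labeling of enzyme so polarization drops; 0% = enzyme with DMSO and 100% = wells lacking PAFAH2 protein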
Rin1 Abl inh = human Rin1-Abl interaction inhibition; P00519+Q13671; TR-FRET Rin1/Abl binding, biochemical; inhibition, % at 7.35 µM; 360,000 tested, 0.4% active; AID 588664; in the data active means inhibition above about 5%, passing the limit was not always enough
* = called active by the depositor.

What do the screens show for `COc1cccc(C(=O)COC(=O)CCCC(=O)NC2CCCCC2)c1`?
PAFAH1B2 inh: 0; PAFAH1B3 inh: 0; pPAFAH inh: 12; eLon inh: -11; PAFAH2 FP inh: 17; Rin1 Abl inh: 2

How did CC1CCN(C(=O)c2ncn3c2c(=O)[nH]c2cccnc23)CC1 do in these assays?
eLon inh: -5; Rin1 Abl inh: -1

Results for CCN(CCO)c1ncnc2c1sc1nc(C(C)C)c3c(c12)CC(C)(C)OC3 ?
PAFAH1B2 inh: 1; PAFAH1B3 inh: 2; pPAFAH inh: 5; eLon inh: 1; PAFAH2 FP inh: -1; Rin1 Abl inh: 0

What do the screens show for `N#Cc1ccccc1NC(=O)CSc1nnc(-c2ccc(F)cc2)n1-c1ccccc1`?
PAFAH1B2 inh: 26*; PAFAH1B3 inh: 0; eLon inh: -2; PAFAH2 FP inh: -4; Rin1 Abl inh: 2

What do the screens show for `COc1cc(CNCCSc2nnnn2C)cc(Br)c1OCc1ccccc1F`?
PAFAH1B2 inh: 1; PAFAH1B3 inh: -3; pPAFAH inh: 8; eLon inh: 0; PAFAH2 FP inh: -1; Rin1 Abl inh: -5

What do the screens show for `O=C(COC(=O)/C=C/c1ccccc1[N+](=O)[O-])NC1CCS(=O)(=O)C1` (stereo unspecified)?
PAFAH1B2 inh: 0; PAFAH1B3 inh: 1; pPAFAH inh: 9; eLon inh: -2; PAFAH2 FP inh: 5; Rin1 Abl inh: -3

How did N#Cc1cccnc1N1CCN(C(=O)c2cccc3c2C(=O)c2ccc(-c4ccc(F)cc4OCc4ccccc4)cc2S3(=O)=O)CC1 do in these assays?
PAFAH1B2 inh: 9; PAFAH1B3 inh: 4; pPAFAH inh: 24; eLon inh: 1; PAFAH2 FP inh: -4; Rin1 Abl inh: 2

How did CCn1c(=O)cc(OCC(=O)N2CCCC2)c2ccccc21 do in these assays?
PAFAH1B2 inh: 4; PAFAH1B3 inh: 7; pPAFAH inh: -2; eLon inh: -2; PAFAH2 FP inh: -1; Rin1 Abl inh: 9.0*

What do the screens show for `Cc1ccc(C)c(SCC(=O)OCC(=O)NCc2ccccc2)c1`?
PAFAH1B2 inh: -4; PAFAH1B3 inh: 2; pPAFAH inh: 25*; eLon inh: -5; PAFAH2 FP inh: 3; Rin1 Abl inh: 1

How did COc1ccc(C2N(c3ccc(OC)cc3)C(=O)C3CCCN32)cc1 (stereo unspecified) do in these assays?
PAFAH1B2 inh: 5; PAFAH1B3 inh: 2; pPAFAH inh: 4; eLon inh: 6; PAFAH2 FP inh: 0; Rin1 Abl inh: -3

How did CCN(CC)S(=O)(=O)c1ccc(C(=O)NNC(=O)C2CCN(S(=O)(=O)c3ccc(Cl)cc3)CC2)cc1 do in these assays?
PAFAH1B2 inh: 36*; PAFAH1B3 inh: 6; pPAFAH inh: 1; eLon inh: -2; PAFAH2 FP inh: 8; Rin1 Abl inh: -1

Results for CC(C#N)Sc1nnc(-c2ccccc2F)n1C1CC1 (stereo unspecified) ?
PAFAH1B2 inh: 1; PAFAH1B3 inh: 1; pPAFAH inh: -2; eLon inh: -5; PAFAH2 FP inh: -2; Rin1 Abl inh: 3

What do the screens show for `COc1cccc(-c2nc(-c3ccccc3)c(-c3ccccc3)[nH]2)c1OCC(=O)O`?
PAFAH1B2 inh: 24*; PAFAH1B3 inh: 14; eLon inh: -3; PAFAH2 FP inh: 22; Rin1 Abl inh: 2

How did O=C(COC(=O)C1CC1)Nc1ccc(Cl)cc1Cl do in these assays?
PAFAH1B2 inh: 4; PAFAH1B3 inh: 13; pPAFAH inh: 9; eLon inh: -12; PAFAH2 FP inh: 64*; Rin1 Abl inh: -1

Results for COc1ccc(OC)c(CN2CCN(C(=O)c3cccc(S(=O)(=O)Nc4ccc(C)cc4)c3)CC2)c1 ?
PAFAH1B2 inh: 0; PAFAH1B3 inh: 2; pPAFAH inh: 25*; eLon inh: -5; PAFAH2 FP inh: -1; Rin1 Abl inh: 3

What do the screens show for `COc1ccc2sc(-c3ccc(N(C)C)cc3)c(C#CCCO)c2c1`?
PAFAH1B2 inh: 5; PAFAH1B3 inh: 13; pPAFAH inh: 26*; eLon inh: 5; PAFAH2 FP inh: 5; Rin1 Abl inh: 0

How did CCN(CC)CCCn1c2c(c(SCC(=O)N3CCc4ccccc43)nc1=O)CCC2 do in these assays?
PAFAH1B2 inh: 4; PAFAH1B3 inh: 4; pPAFAH inh: 4; eLon inh: -6; PAFAH2 FP inh: 3; Rin1 Abl inh: -2

Results for COC(=O)[C@@]1(C)[C@H]2C(=O)N(C)C(=O)[C@H]2[C@H]2CN=C(SCc3ccc(Cl)cc3)N21 ?
PAFAH1B2 inh: 29*; PAFAH1B3 inh: 1; pPAFAH inh: 4; eLon inh: 3; PAFAH2 FP inh: -2; Rin1 Abl inh: -5

How did NC1=NC(=O)/C(=C\c2ccco2)S1 do in these assays?
PAFAH1B2 inh: 8; PAFAH1B3 inh: 14; pPAFAH inh: 30*; eLon inh: -9; PAFAH2 FP inh: 21; Rin1 Abl inh: 5

How did Cc1cc(C)n(-c2ccc(NC(=O)C3CCCCN3C(=O)c3cc(C)oc3C)cc2)n1 (stereo unspecified) do in these assays?
PAFAH1B2 inh: 0; PAFAH1B3 inh: -5; pPAFAH inh: -2; eLon inh: 5; PAFAH2 FP inh: 8; Rin1 Abl inh: 1

How did COC(=O)CCCC1=CC2=CC(=O)C(C)(OC(=O)c3cccs3)C(=O)C2=CN1c1ccccc1 (stereo unspecified) do in these assays?
PAFAH1B2 inh: 6; PAFAH1B3 inh: 5; pPAFAH inh: 11; eLon inh: 9; PAFAH2 FP inh: 3; Rin1 Abl inh: 2

How did O=C(NNC(=O)c1ccccc1F)c1cccc(-n2cccc2)c1 do in these assays?
PAFAH1B2 inh: 2; PAFAH1B3 inh: 0; pPAFAH inh: 26*; eLon inh: -13; PAFAH2 FP inh: 13; Rin1 Abl inh: 3

What do the screens show for `Cc1ccc(S(=O)(=O)Oc2cccc([N+](=O)[O-])c2)cc1`?
PAFAH1B2 inh: 25*; PAFAH1B3 inh: -2; eLon inh: 1; PAFAH2 FP inh: 1; Rin1 Abl inh: -2

Results for CCOc1ccc(N(C(=O)CNC(=O)c2cccs2)C(C(=O)NCC2CCCO2)c2ccc(OC)c(OC)c2)cc1 (stereo unspecified) ?
PAFAH1B2 inh: 1; PAFAH1B3 inh: -3; pPAFAH inh: 2; eLon inh: -5; PAFAH2 FP inh: -2; Rin1 Abl inh: 3

What do the screens show for `Nc1ccn(C2CSC(CO)O2)c(=O)n1` (stereo unspecified)?
eLon inh: -10

What do the screens show for `C[C@H](c1ccccc1)N1C[C@@H](COCc2ccccc2)Oc2cc(N3CCC[C@H]3CO)ccc2S1(=O)=O`?
eLon inh: -7

Bioassay records as filed in PubChem BioAssay.
